Measurements: PubChem BioAssay AID602428 (Sanford-Burnham Center for Chemical Genomics, 2012)
The campaign covered roughly 2,500 compounds. About 980 (39%) were called active.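 The calls were made as follows: active = mean inhibition at 5 µM reaching about 45% (limit read from the data); inactive = the rest.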 The full list was thinned out, with actives kept by preference.

experiment: Gli-SUFU pathway antagonists, confirmation, single concentration, luciferase luminescence, Sufu-KO-LIGHT cells (AID 602428); conditions: Gli luciferase reporter, at 5 µM, active compounds read high;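 also: plate controls were DMSO-treated cells for no effect and wells lacking cells for full effect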

| Structure (SMILES) | inhibition |
| --- | --- |
| CCOc1cccc(=NC2CCCCC2)c2c(C)[nH]c(C)c12 | 86.4% (active) |
